Only some compounds are listed: those with a hit (about 1.1% of all), similar ones and a draw of the others.
A1 inh: inhibitors of the anti-apoptotic protein A1, read as caspase activation; 330,000 compounds, 0.066% hits; caspase activation, % (concentration not given with the values); MEF A1-2A-BIM cells, Caspase-Glo 3/7 luminescence, 3 h; percent of clofoctol response, vehicle zero; AID 2462;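 active = over half of replicate activation scores above 10%, or exactly half above 10 with the replicate mean above 10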
A3G deaminase: APOBEC3G (human) deaminase inhibition; Q9HC16; recombinant A3G, ssDNA deamination FAM/TAMRA fluorescence; inhibition, % at 20 µM; 330,000 compounds, 0.28% hits; AID 493012;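 active = inhibition of at least 40% at 20 µM, with no more than 30% in the related APOBEC3A deaminase screen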
Target sequence (Q9HC16 whole entry, looked up): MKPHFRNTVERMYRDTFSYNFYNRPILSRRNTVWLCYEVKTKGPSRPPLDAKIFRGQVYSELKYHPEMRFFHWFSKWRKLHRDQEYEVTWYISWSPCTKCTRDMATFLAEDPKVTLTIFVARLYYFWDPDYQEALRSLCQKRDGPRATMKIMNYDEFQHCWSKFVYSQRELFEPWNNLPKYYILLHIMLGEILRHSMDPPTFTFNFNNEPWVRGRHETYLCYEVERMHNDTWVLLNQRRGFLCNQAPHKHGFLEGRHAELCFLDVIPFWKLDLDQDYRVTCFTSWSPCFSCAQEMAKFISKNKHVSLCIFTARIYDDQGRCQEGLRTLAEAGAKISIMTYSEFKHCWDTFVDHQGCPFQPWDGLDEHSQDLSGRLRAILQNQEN
MIN6 prolif-1: inducers of beta-cell replication in MIN6 cells; MIN6 cells proliferation, ATPlite luminescence, 48 h; cells starved in 0.2% serum; 100% = growth in 10% serum; proliferation, % at 10 µM; 330,000 compounds, 0.29% hits;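 active = compounds whose signal lies at least 3.5 SD above the mean of all wells on their plate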
APOBEC3A inh: human APOBEC3A DNA deaminase inhibition; P31941; recombinant A3A, FAM/TAMRA ssDNA deamination fluorescence; inhibition, % at 20 µM; 330,000 compounds, 0.41% hits; AID 493011;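 active = at least 40% inhibition at 20 µM here, with at most 30% in a related deaminase screen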
Target sequence (P31941 whole entry, looked up): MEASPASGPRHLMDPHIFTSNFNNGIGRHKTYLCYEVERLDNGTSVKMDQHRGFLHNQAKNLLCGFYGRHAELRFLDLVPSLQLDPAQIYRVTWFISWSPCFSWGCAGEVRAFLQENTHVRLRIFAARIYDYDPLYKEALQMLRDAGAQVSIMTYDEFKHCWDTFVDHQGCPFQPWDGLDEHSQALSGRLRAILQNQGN
MIN6 prolif-2: MIN6 beta-cell replication induction, confirmed | shares compounds with MIN6 prolif-1 | AID 463095 | proliferation increase, % at 50 µM | MIN6 beta-cell proliferation, ATPlite luminescence, 48 h; cells kept in 0.2% serum; scaled between 0.2% and 10% serum | 920 tested, under 10 active;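 active = proliferation increase above 40% at any of the four tested concentrations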
Large screens that a line does not name were inactive (follow-up assays come after a bar, where shown).

COc1ccccc1C(=O)N1CCN(Cc2ccc3c(c2)OCO3)CC1	none
CC1CCCCN1c1ncnc(N)c1[N+](=O)[O-] (stereo not drawn)	MIN6 prolif-1 8.8 | MIN6 prolif-2 inactive
Cc1c(-c2ccccc2)[n+](=O)c2c(n1[O-])CCC2	MIN6 prolif-1 8.9 | MIN6 prolif-2 inactive
CCc1ccccc1NC(=O)COC(=O)c1cccs1	MIN6 prolif-1 8.1 | MIN6 prolif-2 inactive
COc1ccc(OC)c(/C=N/NC(=O)CSc2cc(C)nc3c(OC)cccc23)c1	MIN6 prolif-1 10 | MIN6 prolif-2 inactive
O=[N+]([O-])c1cccc(-c2n[nH]c(=S)n2-c2ccccc2)c1	none
COc1cc(OC)cc(C(=O)NNC(=O)C(=O)Nc2cc(OC)c(Cl)cc2OC)c1	none
CCCCN(CC)CCCNC(=O)c1cn(-c2ccc(OC)cc2)c(=O)c2ccccc12	none
O=C(OCC(=O)N1CCCC1)c1cccs1	MIN6 prolif-1 8.1 | MIN6 prolif-2 inactive
COc1cc(/C=C/c2noc(-c3ccccc3O)n2)ccc1OC(C)=O	none
NC(=O)c1cc(S(=O)(=O)NCCc2ccc(S(N)(=O)=O)cc2)cs1	MIN6 prolif-1 5.5 | MIN6 prolif-2 inactive
C=CCn1c(-c2ccco2)n[nH]c1=S	none
O=C1CCC(C(=O)N2CCSCC2)CN1Cc1ccc(Cl)cc1 (stereo not drawn)	MIN6 prolif-1 27 | MIN6 prolif-2 inactive
O=C(NNC(=O)C1CCCO1)c1ccc(Cl)cc1 (stereo not drawn)	MIN6 prolif-1 8.5 | MIN6 prolif-2 inactive
O=C(N/N=C/c1cc([N+](=O)[O-])cc([N+](=O)[O-])c1O)/C(=C\c1cccs1)NC(=O)c1ccccc1	MIN6 prolif-1 0.0 | MIN6 prolif-2 inactive
COc1ccc(N2CCN(C(=O)COc3ccc(S(=O)(=O)N4CCOCC4)cc3C)CC2)cc1	MIN6 prolif-1 0.0 | MIN6 prolif-2 inactive
COc1ccc(NC(C)=O)cc1S(=O)(=O)NCCc1ccccn1	none
Cn1c(=O)c2cn(-c3ccccc3)cc2n(C)c1=O	MIN6 prolif-1 5.4 | MIN6 prolif-2 inactive
CCn1c(CNC(=O)COc2ccc(C(C)C)cc2)nnc1SCC(=O)Nc1ccc(F)cc1	none
Cc1ccc(C(C)C)cc1S(=O)(=O)NC1CC(C)(C)NC(C)(C)C1	none
CCOc1ccc(OCc2ccc(C(=O)NCc3ccncc3)o2)cc1	MIN6 prolif-1 4.9 | MIN6 prolif-2 inactive
CCSc1nnc2n1C(C)(C)Cc1ccccc1-2	none
Cc1oc2ccc(O)cc2c1C(=O)c1ccc(F)cc1	MIN6 prolif-1 15 | MIN6 prolif-2 inactive
COc1ccccc1C(=O)Nc1nnc(SCC(=O)Nc2ccc3c(c2)oc2ccccc23)s1	none
Cc1cc(C)cc(N(CCC#N)C(=O)CSc2n[nH]c(N)n2)c1	none
Cc1c(C(=O)Nc2cccc([N+](=O)[O-])c2)sc2ncn(CC(=O)N3CCOCC3)c(=O)c12	none
COC(=O)c1cc2c(C(F)(F)F)nn(C)c2s1	none
CCOc1ccc(-c2nnc3ccc(SCC(=O)N4CCCCC4)nn23)cc1	MIN6 prolif-1 12 | MIN6 prolif-2 inactive
CCCOc1c(Cl)cc(C(=O)NC)cc1OC	MIN6 prolif-1 9.7 | MIN6 prolif-2 inactive
COc1nc(N)nc(N)c1NS(=O)(=O)c1ccc(C)cc1	MIN6 prolif-1 9.8 | MIN6 prolif-2 inactive
COc1ccc(S(=O)(=O)N2CCOCC2)cc1C(=O)Nc1ccc2c(c1)OCO2	none
Cc1cc2c(ncn2C(C)C)c(NS(=O)(=O)c2ccc(F)cc2)c1C	MIN6 prolif-1 8.9 | MIN6 prolif-2 inactive
S=c1[nH]nc(-c2ccc(Cl)cc2)n1CCCN1CCOCC1	none
CCOC(=O)c1ccccc1NC(=O)CN(c1ccccc1C)S(C)(=O)=O	MIN6 prolif-1 8.4 | MIN6 prolif-2 inactive
O=C(NCc1cccs1)c1cccnc1Cl	MIN6 prolif-1 0.0 | MIN6 prolif-2 inactive
COc1ccc(NS(=O)(=O)c2cccc(C(=O)NNC(=O)CNC(=O)c3cccc(C)c3)c2)cc1	MIN6 prolif-1 9.7 | MIN6 prolif-2 inactive
Cc1ccc(CNc2ncnc(N)c2[N+](=O)[O-])cc1	MIN6 prolif-1 7.8 | MIN6 prolif-2 inactive
CCOC(=O)C1(CCCc2ccccc2)CCN(C(=O)c2cnn(CC)c2)CC1	none
Cc1nc(-c2ccc(F)cc2)c(CC(=O)NCC(=O)Nc2ccc(F)c(F)c2)s1	none
CCN(CC(=O)Nc1c(F)cccc1F)C(=O)Cn1[nH]c(=O)c2ccccc2c1=O	MIN6 prolif-1 11 | MIN6 prolif-2 inactive
O=C(NNC(=O)c1ccc(Br)cc1)c1ccncc1	none
CCOC(=O)c1c(N)sc2c1CCN(CCc1ccccc1)C2	MIN6 prolif-1 7.5 | MIN6 prolif-2 inactive
O=C(c1cccc(Cl)c1)N1CCN(c2ccc(N3CCOCC3)nn2)CC1	MIN6 prolif-1 14 | MIN6 prolif-2 inactive
C[n+]1c(-c2ccccc2)sc([S-])c1-c1ccccc1	none
Cc1cc(C)cc(OCC(=O)OCC(=O)NC2CCCCCCC2)c1	none
COCCN(C(=O)COC(=O)C1CC1)c1c(N)n(Cc2ccccc2)c(=O)[nH]c1=O	none
CCOc1cc(/C=N/n2cnnc2)ccc1OCC(=O)Nc1ccccc1OC	MIN6 prolif-1 8.0 | MIN6 prolif-2 inactive
CCN(CC(=O)NCc1cccs1)C(=O)c1ccc(Cl)c(Cl)c1	none
O=C(COc1ccccc1)NC1C(=O)N2C(C(=O)O)=C(Cl)CSC12 (stereo not drawn)	MIN6 prolif-1 10 | MIN6 prolif-2 inactive
Cc1ccc(C(=O)N/C(=C/c2cccnc2)C(=O)NCc2ccco2)cc1	MIN6 prolif-1 4.7 | MIN6 prolif-2 inactive
CC(c1ccccc1)n1c(Cn2ncc3ccccc3c2=O)n[nH]c1=S (stereo not drawn)	none
Cc1c(NS(=O)(=O)c2cccc(C(=O)O)c2)c(=O)n(-c2ccccc2)n1C	MIN6 prolif-1 4.9 | MIN6 prolif-2 inactive
Cc1nc(N2CCOCC2)nc(N2CCCCC2C)c1[N+](=O)[O-] (stereo not drawn)	MIN6 prolif-1 8.1 | MIN6 prolif-2 inactive
O=C(CCNC(=O)c1ccc(Br)cc1)Nc1nccs1	none
CCN(CC)CCNC(=O)CCN1N=C(c2ccccc2)CCC1=O	none
Cc1cc2c(ncn2C)c(NS(=O)(=O)c2ccc(F)cc2)c1C	none
Cc1cc(C)nc(-n2nc(C)cc2NC(=O)CNCc2ccccc2)n1	none
Cc1ccc(S(=O)(=O)c2c(C)nn(C(C)(C)C)c2OC(=O)C2CCCC2)cc1	none
COc1ccc(-c2nnc(-c3ccc(Br)o3)o2)cc1OC	MIN6 prolif-1 7.2 | MIN6 prolif-2 inactive
COC(=O)[C@@]12CCCN1[C@H](c1ccc(-c3ccc(OC)cc3)cc1)[C@@H]1C(=O)N(C)C(=O)[C@@H]12	none

Compound activity: PubChem, several laboratories
